Screening results as filed in PubChem.
LGR2 antag: inhibitors of bursicon-induced Drosophila LGR2 receptor cAMP signaling; HEK293 LGR2, CRE-luciferase, bursicon-stimulated, 4 h; 380,000 tested, 0.35% active; inhibition, % at 9.99 µM;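 active means drop in luminescence signal, shown as inhibition above about 50% in the replicate tests, limit read from the data, passing the limit was not always enough; inconclusive means probably only some replicates passing the limit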;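 further: agonist challenge used bursicon conditioned medium at about half maximal strength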
TWEAK Fn14 block: blocks TWEAK-Fn14 interaction in a reporter cell assay; TWEAK-stimulated Fn14 reporter cells, luciferase luminescence, 8 h; inhibition, % at 10 µM; 360,000 tested, 2% active; AID 1159606; in the data active means inhibition above about 50%
EWS-Fli block: inhibitors of EWS/Fli oncoprotein transcriptional activity; A673 NR0B1-luciferase reporter, viability-normalised; inhibition, % at 12.6 µM; 350,000 tested, 0.67% active; AID 651661;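 active means mean inhibition of at least 50% after viability correction, with every replicate also passing that limit; inconclusive means mean reaches 50% but only one of two replicates passes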;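 further: firefly luciferase signal divided by Alamar Blue viability fluorescence both relative to DMSO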
TROY NFkB inh: blocks TROY-dependent signaling in reporter cells. 360,000 tested, 0.98% active. Q293 LMP1-TROYcd NF-kB luciferase reporter, 4 h. inhibition, % at 10 µM;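 active means compounds whose plate-normalised and pattern-corrected inhibition of the luciferase reporter signal at the single screening dose is 50% or more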
EBV LMP1 NFkB: inhibitors of Epstein-Barr LMP1-induced NF-kappaB reporter | LMP1-induced NF-kappaB luciferase reporter cells, luminescence | inhibition, % at 12.5 µM | 350,000 tested, 0.69% active; in the data active means inhibition above about 41%; inconclusive means no clear call, values can overlap the other calls;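 further: 0% = neutral control wells and 100% = reference inhibitor control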
DNA binding: binds DNA displacing acridine orange; shares compounds with EWS-Fli block; 640 tested, 2% active; AC35, µM (titrated, usually from 68 µM), without a hit: at the highest dose activity change, negative = DNA binding; AID 720586; salmon sperm DNA acridine orange fluorescence polarization;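 active means fitted curve reaches a 35% signal fall AC35 below twice the sample's top valid tested dose, actives reach about 48 µM in these data; inactive means the rest, including activity in the rising direction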;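 further: lower polarization ratio signals compound binding to DNA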
Numbers without * were called inactive; u = inconclusive; x = not tested or not shown. Rows were chosen to be rich in hits. Some 2.6% of all compounds tested hit in one or more screens of this group.

SMILES | LGR2 antag | TWEAK Fn14 block | EWS-Fli block | TROY NFkB inh | EBV LMP1 NFkB | others
CC12CCC(O)CC1CCC1C2CCC2(C)C(C3=CC(=O)OC3)CCC12O (stereo unspecified) | 86* | 85* | 67* | 51* | 45* | DNA binding=-8%
O=C(O)[C@H]1[C@H](CO)[C@H]2Cn3c(ccc(-c4ccncc4)c3=O)[C@@H]1N2C(=O)C1CCC1 | 8 | x | -5 | x | x
C[C@@H]1O[C@@H](O[C@H]2C[C@@H](O)[C@]3(CO)[C@@H]4C(CC[C@]3(O)C2)[C@@]2(O)CC[C@H](C3COC(=O)C3)[C@@]2(C)C[C@H]4O)[C@H](O)[C@H](O)[C@H]1O (stereo partly specified) | 73* | 53* | 72* | 44 | 53* | DNA binding=-16%
CC1(CCCc2ccc(N(CCCl)CCCl)cc2)NC(=O)NC1=O (stereo unspecified) | 4 | 6 | 31 | -14 | 48*
O=C(Nc1ccc(OC(=O)N2CCCCC2)cc1)N1CCOCC1 | 12 | 94* | 76* | 85* | 30 | DNA binding=-2%
C[C@H]1[C@@H](OS(=O)(=O)O)C[C@@H]2C[C@H]([C@@H](O)c3cc(=O)[nH]c(=O)[nH]3)NC3=NC[C@H]1N32 | x | 60* | x | 25 | 72*
COC(=O)[C@@H]1[C@@H](CO)[C@@H]2Cn3c(ccc(-c4ccccc4F)c3=O)[C@H]1N2C(=O)C1CCC1 | -9 | x | 2 | x | x
C=C1C(=O)OC2C1CCC(C)C1(O)C=CC(=O)C21C (stereo unspecified) | 40 | 66* | 62* | -17 | -74 | DNA binding=-9%
COC(=O)[C@@H]1[C@@H](CO)[C@@H]2Cn3c(ccc(-c4cccnc4)c3=O)[C@H]1N2S(=O)(=O)c1ccccc1F | -5 | x | -4 | x | x
Oc1c(Cl)cccc1Cc1cc(Cl)cc(Cl)c1O | -1 | 65* | 13 | 66* | -3
CC=Cc1ccc2n(c1=O)C[C@@H]1[C@@H](CO)[C@H](C(=O)O)[C@H]2N1S(=O)(=O)c1ccccc1C (mixture of isomers) | 9 | x | -3 | x | x
COc1cc(OC)c(OC)cc1CN1CCN(C(=O)Cc2ccccc2)CC1 | 4 | 97* | 8 | 5 | 4
CC12CC[C@H]3[C@@H](CCC4(O)C[C@H](O)CCC34/C=N/NC(=O)Cc3ccccc3)C1(O)CCC2C1=CC(=O)OC1 (stereo partly specified) | 5 | -12 | -2 | 7 | -1
COc1ccc(-n2c(/C=C/c3ccc(O)c(O)c3)nc3ccccc3c2=O)cc1 | 9 | 17 | 17 | -5 | -3
CCOC(=O)[C@]12Cc3ccc(C)cc3[C@H]1N(C1CCCCC1)C(=O)c1ccccc12 | 53* | 92* | 59* | 51* | x | DNA binding=15%
COC(=O)[C@H]1[C@H](CO)[C@H]2Cn3c(ccc(C4=CCCC4)c3=O)[C@@H]1N2C(=O)C1CCCCC1 | -5 | x | 1 | x | x
CCCNC(=O)c1c(N)n(Cc2ccc3c(c2)OCO3)c2nc3ccccc3nc12 | x | 31 | x | 58* | -4
O=C(Cc1ccccc1)N1CC2(C1)[C@H](c1ccccc1)[C@@H](CO)N2Cc1cccc(F)c1 | 0 | x | 3 | x | x
CCOc1ccccc1OCC(=O)Nc1ccc(Cl)cc1C(=O)c1ccccc1 | 10 | -2 | 8 | -2 | -5
Cc1ccccc1-[n+]1c(-c2ccccc2)cc(-c2ccccc2)cc1-c1ccccc1 | 31 | 89* | 43 | 63* | u
COC1C(O)C(C)OC(OC2CCC3(C)C(CCC4C3C(O)CC3(C)C(C5=CC(=O)OC5)CCC43O)C2)C1O (stereo unspecified) | 90* | 86* | 51* | 55* | 57* | DNA binding=3%
CN(Cc1cccc(-c2ccncc2)c1)C(=O)Oc1ccccc1Cc1ccccc1 | x | 93* | x | 66* | x
C[C@]12CC[C@H](O)C[C@H]1CC[C@@H]1[C@@H]2C[C@@H](O)[C@]2(C)[C@@H](C3=CC(=O)OC3)CC[C@]12O | 80* | 56* | 81* | 47 | 68* | DNA binding=-4%
COC(=O)[C@H]1[C@H](CO)[C@H]2Cn3c(ccc(-c4ccccc4F)c3=O)[C@@H]1N2Cc1ccncc1 | -4 | x | -3 | x | x
O=C(/C=C/c1ccc2c(c1)OCO2)c1c(O)n(CCC2=CCCCC2)c(=O)[nH]c1=O | x | 51* | -11 | 19 | -9
SMILES | LGR2 antag | TWEAK Fn14 block | EWS-Fli block | TROY NFkB inh | EBV LMP1 NFkB | others
O=C(Cc1ccccn1)N1CCCCN2[C@H](CO)[C@@H](c3ccc(-c4ccc(F)cc4)cc3)[C@H]2C1 | 3 | x | -2 | x | x
O=C(Cc1cccnc1)N1CCCCN2[C@H](CO)[C@@H](c3ccc(/C=C/c4ccccc4)cc3)[C@@H]2C1 | 11 | x | -2 | x | x
COCCCNC(=O)c1c(N)n(Cc2ccco2)c2nc3ccccc3nc12 | 5 | 19 | -15 | 6 | x
COc1ccc(CCNCc2sccc2C)cc1OC | 17 | 77* | -4 | 11 | 3
O=C1CNC[C@@H]2[C@@H](c3ccc(Br)cc3)[C@@H](CO)N12 | 6 | x | 0 | x | x
COC(=O)[C@@H]1[C@@H](CO)[C@@H]2Cn3c(ccc(-c4cccc(OC)c4)c3=O)[C@H]1N2C(=O)c1cnccn1 | -17 | x | 3 | x | x
COC(=O)c1c(N)n(Cc2ccc(OC)cc2)c2nc3ccccc3nc12 | 24 | 35 | x | 46 | -4
C[C@]12CCC3C(CC[C@H]4C[C@@H](O)CC[C@]34C)[C@H]1C=CC2=O (stereo partly specified) | 6 | 9 | 1 | -1 | -1
CC(=O)OC1CC(OC2C(O)CC(OC3C(O)CC(OC4CCC5(C)C(CCC6C5CC(O)C5(C)C(C7=CC(=O)OC7)CCC65O)C4)OC3C)OC2C)OC(C)C1OC1OC(CO)C(O)C(O)C1O (stereo unspecified) | 88* | 78* | 65* | 36 | 83* | DNA binding=-10%
Oc1ccccc1-[n+]1c(-c2ccccc2)cc(-c2ccccc2)cc1-c1ccccc1 | 2 | -4 | 21 | -1 | 4
CNC(=O)Nc1ccc(C(=O)N/N=C\C23CC[C@@H](O)CC2(O)CC[C@@H]2[C@@H]3CCC3(C)C(C4=CC(=O)OC4)CCC23O)cc1 (stereo partly specified) | 6 | 4 | -16 | -6 | -2
C[C@]12CC[C@H](O)C[C@H]1CC[C@@H]1[C@@H]2CC[C@]2(C)[C@@H](C3=CC(=O)OC3)CC[C@]12O | 84* | 75* | 67* | 49 | 78* | DNA binding=3%
O=C(Cc1ccccc1)N1CCCCN2[C@@H](CO)[C@@H](c3ccc(-c4ccccc4)cc3)[C@@H]2C1 | 12 | x | x | x | x
CCOC(=O)c1c(N)n(CCCOC(=O)c2ccco2)c2nc3ccccc3nc12 | x | 7 | x | 4 | -1
